# FUS suppressor: suppressors of FUS proteinopathy in yeast; S. cerevisiae FUS-expressing, growth rescue, OD600, 24 h; Potency, µM (titrated, usually from 76.6 µM), usual class: activators; actives 0.24% (n = 390,000);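 note: plate controls were DMSO vehicle for no effect and reference control for full effect; nearly all actives have a fitted effect of over 55% in size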
#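 Yeast expressing FUS under galactose induction, OD 0.005 in 2% galactose medium; compounds in a dilution series, 24 h at 30C. Growth rescue by absorbance at 600 nm; CP55940 positive control, DMSO negative.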
# Abeta yeast res: restores growth of yeast expressing A-beta42 peptide; yeast expressing A-beta42, growth rescue, OD600, 48 h; response scale: 0% DMSO, 100% iron-clioquinol control; Potency, µM (series often up to 46.1 µM), most hits filed as activators; actives 0.063% (n = 410,000); note: nearly all actives have a fitted effect of over 55% in size
#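 Growth rescue measured by 600 nm absorbance after 48 h yeast culture at 30 C with compound. Values normalized between DMSO and an equimolar ferric chloride plus clioquinol control.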
# aSyn rescue: alpha-synuclein toxicity inhibition in yeast; Potency, µM (top dose mostly 46.1 µM), inactives show at the top dose growth rescue (activation), hits mostly activators; Yeast expressing alpha-synuclein, growth rescue, BacTiter-Glo, 24 h; actives 0.14% (n = 370,000); note: % of control where 0% means no effect; nearly all actives have a fitted effect of over 65% in size
#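 Rescue of yeast growth: cells expressing toxic alpha-synuclein, induced in galactose at OD600 0.02, incubated with compound 24 h at 30 C. ATP luminescence quantified growth; inhibitors of toxicity appear as activators.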
# TDP-43 yeast inh: TDP-43 toxicity inhibition in yeast; TDP-43 expressing yeast growth rescue, BacTiter-Glo, 24 h; Potency, µM (titrated, usually from 46.1 µM), inactives show top-dose growth rescue (activation), usual class: activators; actives 1.8% (n = 410,000); AID 652104; note: % of control where 0% means no effect; nearly all actives have a fitted effect of over 50% in size
#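 Growth rescue of TDP-43-toxic yeast measured as ATP luminescence (BacTiter-Glo). Cells grown to mid-log in raffinose, induced in galactose at OD600=0.02, exposed to compound 24 hr at 30 deg C.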
# Mito fusion act: blocks mitochondrial division or promotes mitochondrial fusion. Potency, µM (doses to about 46.1 µM), for the others: at the top dose growth rescue (activation), usual class: activators. S. cerevisiae fusion-defective mutant growth rescue, CellTiterGlo 48 h. actives 0.23% (n = 320,000); note: % of control where 0% means no effect; nearly all actives have a fitted effect of over 45% in size
#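 Growth-rescue viability read-out: after 48 h at the non-permissive 37C in glycerol/ethanol YPEG, yeast mitochondrial fusion mutants are measured by CellTiterGlo luminescence; compounds (23 nl pinned per well) restoring growth score as division inhibitors or fusion activators.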
# * hit, by the source's call; i = inactive; ? = inconclusive; . = not tested or not shown; [ ] = remark or other dose. Compounds with a hit are over-represented: about 2.2% of the library has one in this group of screens. Calls come from the whole dose curve; as a rule, active = well fitted curve in the direction sought with a large enough effect; inconclusive = small, poorly fitted or top-dose-only effect, or another doubt; inactive = no such curve, though single readings can be large; an effect the other way counts as inactive or inconclusive. Potency is the fitted concentration of half-maximal effect.
SMILES,FUS suppressor,Abeta yeast res,aSyn rescue,TDP-43 yeast inh,Mito fusion act
Nc1ccccc1C(=O)OCC(=O)N1CCc2ccccc21,i,i,-1%,0%,2%
Cc1cccc(OCCNc2ncccc2[N+](=O)[O-])c1,i,i,10%,?,.
O=C1NCCOC(=O)[C@@H](Cc2ccc(F)cc2)CC/C=C/C[C@@H]1CC(=O)N(CCO)Cc1ccccc1,?,i,1%,22%,.
CC(C)(C)C(=O)c1cn(Cc2ccccc2)c2ccccc12,i,i,0%,13µM*,-2%
O=C(CCl)c1ccc(O)c(O)c1,.,.,-15%,.,.
CCCCCC(=O)N[C@@H](c1ccccc1)[C@@H](O)C(=O)O[C@H]1C[C@@]2(O)[C@@H](OC(=O)c3ccccc3)C3[C@](C)(C(=O)[C@H](O)C(=C1C)C2(C)C)[C@@H](OC1OCC(O)C(O)C1O)C[C@H]1OC[C@@]31OC(C)=O (stereo not given in full),i,i,-1%,10%,4%
O=C(c1ccco1)c1cn(Cc2ccccc2)c2ccccc12,i,i,5%,22µM*,14%
O=c1oc2ccccc2c(O)c1[C@H]1c2ccc(O)cc2Oc2c1c(=O)oc1ccccc21,i,i,0.56µM*,5.6µM*,-12%
N#CCCN,.,.,-7%,.,-3%
C[C@H]1CCCC=CC2C[C@H](O)C[C@@H]2[C@H](O)C=CC(=O)O1 (stereo not given in full),.,.,0%,.,.
CC(C)CC(NC(=O)CCCNC(=O)CCC(=O)OC1O[C@H]2OC3(C)CC[C@H]4[C@H](C)CCC(C1C)C24OO3)C(=O)O (stereo not given in full),i,i,-2%,20µM*,16%
COCCNP(=O)(c1ccccc1)c1nc2ccccc2s1 (stereo not given),.,.,.,.,3%
C[C@H](CCC(=O)O)[C@H]1CC[C@H]2[C@@H]3[C@H](O)C[C@@H]4C[C@H](O)CC[C@]4(C)[C@H]3CC[C@]12C,?,i,6%,22µM*,-9%
Cc1oc(-c2ccccc2Cl)nc1CN1C(=O)CN=C(c2ccccc2)c2ccccc21,i,i,-31%,35µM*,?
O=C1/C(=C/c2ccc([N+](=O)[O-])cc2)N2CCC1CC2,.,i,3%,0%,-1%
Cc1nn(-c2nccs2)c2c1C(=O)CC(C)(C)C2Br (stereo not given),i,i,-1%,14µM*,.
Nc1c(Br)cc([N+](=O)[O-])cc1[N+](=O)[O-],i,i,1%,13µM*,-14%
COc1ccc(-c2noc(=O)n2Cc2cc(C)ccc2C)cc1,i,i,30%,18µM*,-3%
Cc1ccc(NC(=O)CCCn2c(=O)oc3ccccc32)c(O)c1,i,i,-1%,?,2%
CCC1(O)C(=O)OCc2c1cc1n(c2=O)Cc2cc3c(N)cccc3nc2-1 (stereo not given),.,i,0%,?,.
N#CSCC(=O)N1c2ccccc2CCc2ccccc21,.,?,0%,18µM*,-21%
C[C@@H]1CN([C@H](C)CO)C(=O)c2cc(Br)cnc2O[C@H]1CN(C)C(=O)Cc1ccncc1,i,i,?,10%,.
CCN(C[C@H]1N[C@@](C)(C(=O)OC)[C@H]2C(=O)N(Cc3ccccc3)C(=O)[C@@H]12)C(=O)Nc1ccccc1,i,i,?,-11%,.
COc1ccc(Nc2nc(N)nc(CSc3nc4ccccc4s3)n2)cc1,?,i,.,20µM*,.
COC(=O)C1=C(c2cccc(OCc3ccccc3)c2)C[C@@H]2CC[C@H]1N2C(=O)NCc1ccc(F)cc1,?,i,-13%,23%,23%
SMILES,FUS suppressor,Abeta yeast res,aSyn rescue,TDP-43 yeast inh,Mito fusion act
O=C1NCN(c2ccccc2)C12CCN(C(c1ccccc1OC(F)(F)F)c1nnnn1Cc1ccccc1)CC2 (stereo not given),10µM*,i,1%,0%,.
COc1cccc(Cn2c(-c3cccs3)noc2=O)c1,i,i,0%,?,7%
O=[N+]([O-])c1ccc(S(=O)(=O)N2CCn3cccc3C2c2ccccc2F)cc1 (stereo not given),?,i,.,22µM*,.
Oc1ccccc1/C=N/[n+]1ccccc1,i,i,-1%,-25%,2%
C[C@H]1[C@H](OC(=O)CCC(=O)NCc2ccc(C(=O)O)cc2)O[C@@H]2O[C@@]3(C)CC[C@H]4[C@H](C)CC[C@@H]1C24OO3,i,i,-9%,22µM*,21%
CCCCC[C@@H]1CCCCC[C@@H](O)C[C@H](O)[C@H](O)/C=C/C(=O)O1,i,i,0%,?,.
COc1ccc(Cl)cc1NC(=O)CCn1c(=O)oc2ccccc21,i,i,8%,13µM*,-1%
COC(=O)C1=C(c2ccccc2OCc2ccccc2)C[C@@H]2CC[C@H]1N2C(=O)NCCc1ccc(F)cc1,i,i,9%,-3%,8.9µM*
O=C(OCCCCN1C(=O)c2ccccc2C1=O)c1ccc(Br)o1,i,i,4%,?,-10%
COC(=O)C1=C(c2ccccc2OCc2ccccc2)C[C@@H]2CC[C@H]1N2C(=O)NCc1ccccc1,i,i,16%,5%,?
CCC(=O)c1cn(Cc2ccccc2)c2ccccc12,i,i,4%,8.9µM*,7%
O=P(Nc1cccc(Cl)c1)(Oc1ccccc1)Oc1ccccc1,i,?,22µM*,-16%[1.82 µM],18%
COC(=O)C1=C(c2cccc(OCc3ccccc3)c2)C[C@@H]2CC[C@H]1N2C(=O)NCc1ccc2[nH]ccc2c1,8.9µM*,i,-5%,-1%,11%
COc1ccccc1C(=O)Nc1ccc2c(c1)CC1(C(=O)N(C)C(=O)N(C)C1=O)C1CCCN21 (stereo not given),40µM*,i,-2%,-9%,-2%
CC(=O)O[C@@]12CO[C@@H]1C[C@H](OC1OCC(O)C(O)C1O)[C@@]1(C)C(=O)[C@H](O)C3=C(C)[C@@H](OC(=O)[C@H](O)[C@@H](NC(=O)c4ccccc4)c4ccccc4)C[C@@](O)([C@@H](OC(=O)c4ccccc4)C12)C3(C)C (stereo not given in full),10µM*,i,5%,7%,-1%
Cc1onc(-c2ccccc2)c1C(=O)N[C@@H]1C(=O)N2C1SC(C)(C)[C@@H]2C(=O)O (stereo not given in full),i,i,0%,?,.
CC1C(OC(=O)CCC(=O)NC(C)(C)CO)O[C@H]2OC3(C)CC[C@H]4[C@H](C)CCC1C24OO3 (stereo not given in full),i,i,-10%,22µM*,25%
